# Laboratory results taken from the supplement of paper PMC6555819.
# Legend:
# Assay in all cases: PBM binding z-score (relative to random genomic background probes); higher = stronger binding; sequences stand for … in GC…GCGATTGACAGCGTAGAATGAAGG
# [1] = test system: PPARg:RXRa DBDmut IVT, anti-RXR (DBD mutation: RXRa K156A/R161A, NR concentration 270 nM, RXRa partner concentration 90 nM)
# Procedure, shortened: (§1)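 On custom Agilent 4×180K arrays, double-stranded probes with 34-nt variable regions carried direct-repeat seeds, single-nucleotide variants, half-site ablations or random human genomic background. Ligand-free nuclear receptor dimers were applied for 1 h, and binding was read with antibodies against each partner (one per run). Binding z-scores come from regression-normalized fluorescence, with the random background probes as reference.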
# [2] = test system: PPARg:RXRa IVT, anti-PPARg (NR concentration 270 nM, RXRa partner concentration 90 nM)
# Procedure, shortened: as §1
# [3] = test system: PPARg DBDmut:RXRa IVT, anti-PPARg (DBD mutation: PPARg1 K132A/R137A, NR concentration 270 nM, RXRa partner concentration 90 nM)
# Procedure, shortened: as §1
# [4] = test system: PPARg DBDmut IVT, anti-PPARg (DBD mutation: PPARg1 K132A/R137A, NR concentration 270 nM)
# Procedure, shortened: as §1
# [5] = test system: PPARg homodimer (NR concentration 180 nM)
# Procedure, shortened: as §1
# [6] = test system: PXR:RXRa (NR concentration 270 nM, RXRa partner concentration 90 nM)
# Procedure, shortened: as §1
# [7] = test system: PXR homodimer (NR concentration 270 nM)
# Procedure, shortened: as §1
# [8] = test system: RARa homodimer (NR concentration 270 nM)
# Procedure, shortened: as §1
# [9] = test system: RARb:RXRa (NR concentration 270 nM, RXRa partner concentration 90 nM)
# Procedure, shortened: as §1
# [10] = test system: RARb homodimer (NR concentration 270 nM)
# Procedure, shortened: as §1
# [11] = test system: RARg:RXRa (NR concentration 270 nM, RXRa partner concentration 90 nM)
# Procedure, shortened: as §1
# [12] = test system: RARg homodimer (NR concentration 270 nM)
# Procedure, shortened: as §1
# [13] = test system: RXRa DBDmut IVT, anti-RXR (DBD mutation: RXRa K156A/R161A, NR concentration 90 nM)
# Procedure, shortened: as §1
# [14] = test system: RXRa homodimer (NR concentration 180 nM)
# Procedure, shortened: as §1
# [15] = test system: THRa:RXRa (NR concentration 90 nM, RXRa partner concentration 90 nM)
# Procedure, shortened: as §1
# [16] = test system: THRa homodimer (NR concentration 90 nM)
# Procedure, shortened: as §1
# [17] = test system: VDR homodimer (NR concentration 270 nM)
# Procedure, shortened: as §1
# [18] = test system: RARa:RXR (NR concentration 270 nM, RXRa partner concentration 90 nM)
# Procedure, shortened: as §1
# [19] = test system: VDR:RXRa (NR concentration 270 nM, RXRa partner concentration 90 nM)
# Procedure, shortened: as §1
Sequence,PBM binding z-score [1],PBM binding z-score [2],PBM binding z-score [3],PBM binding z-score [4],PBM binding z-score [5],PBM binding z-score [6],PBM binding z-score [7],PBM binding z-score [8],PBM binding z-score [9],PBM binding z-score [10],PBM binding z-score [11],PBM binding z-score [12],PBM binding z-score [13],PBM binding z-score [14],PBM binding z-score [15],PBM binding z-score [16],PBM binding z-score [17],PBM binding z-score [18],PBM binding z-score [19]
ATATGGAGGTTAAGGGTCATTCAGGTTGGTTCGC,3.59,5.42,3.41,2.22,4.57,6.14,3.95,3.41,3.97,4.46,5.75,4.13,2.5,7.76,3.96,2.38,5.63,,
CAACCTAGGTCACGAAAGGTCAAAGTCGAATGAC,5.05,6.58,1.6,1.91,4.46,7.28,2.49,1.71,,6.02,7.91,8.53,2.31,8.43,,2.77,3.44,6.93,
CCTAGCAGGCCAGGGTCACCCAAGCATTTCGCTT,-0.0206,1.79,-0.767,-1.42,1.59,3.36,-0.361,-0.318,3.12,3.34,3.95,2.98,-0.0851,4.34,3.44,1.71,1.35,,2.96
ACTTACGGGTCAACGACGTTATAGCACGCGTATA,3.06,3.74,1.35,0.774,1.67,3.19,-0.178,0.684,4.07,2.87,5.07,4.51,1.59,5.19,2.68,0.369,0.841,,4
ATCTCTAGGTAAAGGTCAGTGAAAGATCGATAGA,3.45,4.2,1.29,1.49,3.73,3.35,1.1,2.88,4.53,4.26,4.52,5.13,0.521,4.35,2.98,0.87,1.17,,2.89
CCTAGTGGGCCAAAGGTCATTGATTCCAATGCTC,5.71,7.73,2,0.985,7.49,5.83,3.2,3.01,4.62,4.6,5.89,4.92,1.92,6.9,3.22,0.756,3.23,,4.68
CAAACTAGGTCAAAGGTCAAAGTAGAGCCAACCA,8.23,9.26,5.64,3.48,4.85,7.02,2.18,2.42,,5.2,8.91,7.32,2.8,10.3,,1.79,2.99,8.45,
CCTAGCAGGCCAATCGGGGTCACTCAAGGCTTGA,2.04,3.14,-0.484,-1.21,3.42,6.01,1.7,0.0938,,3.66,4.43,3.43,1.12,6.01,,2.35,4,6.08,
CCTACAGGGCCAAAGGTCATTGATTCCAATGCTC,0.88,4.29,0.0481,-0.141,5.51,5.66,2.27,2.39,4.63,4.75,6.13,5.66,1.95,7.35,3.46,0.651,2.73,,
CAATCTAGGTCACGAAAGGTCAAAGTCGAATGAC,8.53,9.13,5.67,4,6.67,7.2,3.37,4.3,5.76,5.85,8.09,8.64,2.58,8.63,5.02,3.08,3.66,,
CCTACTGGGCCAAAGGTCAGTGATTCCAATGCTC,4.94,6.5,0.904,-0.864,4.06,3.49,0.00567,1.82,4.1,4.33,4.71,4.48,-0.00245,4.48,2.35,0.381,0.516,,2.88
GCTTACGGGTCAAAGGTTATAGTATGAATAGAAT,4.49,5.45,1.28,1.07,1.98,6.29,0.804,0.757,4.25,3.5,6.8,4.72,2.7,9.39,3.99,0.429,1.88,,
AATACAGGGTCACTAGGCCCGAGTAGGTACGAAT,2.32,4.28,2.04,0.859,1.77,2.94,0.0617,0.416,4.14,2.85,5.05,4.72,2.31,5.31,3.09,0.859,2.26,,
TAGCCTAGGTCACGGGCCAGTATACCACGCGAAC,2.44,5.21,0.69,0.437,1.4,2.28,-0.694,0.351,4.59,3.83,5.12,5.43,0.27,4.73,3.83,1.84,0.425,,
ACTCGGAGGGCAAAGGTCAGAGCTACGCCAGTGA,2.2,4.71,-0.0277,-0.839,5.97,5.61,0.191,0.823,4.93,4.39,7.23,5.86,1.7,,3.36,-0.408,1.05,,
CCTACGGGGCCAAAGGTCATTGATTCCAATGCTC,1.49,5.33,-0.65,-0.159,5.46,6.24,2.59,2.51,4.72,4.5,6.59,5.24,1.86,,3.78,0.564,2.99,,
GACACAGGGTCAGCTAGAGGCCAGAGTATGGAAA,0.69,1.9,-0.301,-0.892,1.74,2.92,-0.286,-0.561,4.26,3.17,6.46,4.41,1.3,4.1,3.1,-0.0446,0.591,,
